Experimental data taken from article PMC13494018.

B1: d4r4_design_ppi_58_dldesign_0_cycle1_af2pred (protein)
chain: MEELKKAEEEAKKAVEEAKKYAELIAEGKSEEGIEKIKKIAEELKKKGKETTPEAAKIYEKAVKEIAKIAHEGLEKRAEKEAK
B2: d4r4_design_ppi_229_dldesign_0_cycle1_af2pred (protein)
chain: EKEEKKKEAKELAEEAKKLAEELAKAAEEDLEKAKELYKKAKEAAGKAIKLAKEAGDKETAKEASENNFKAHENYAEGKFK
B3: d4r4_design_ppi_213_dldesign_0_cycle1_af2pred (protein)
chain: GALEEAKKLVEEAAKLAEEGKLEEAKEKLKKAMDLAAEHEDPEVVREIAREAKKIVELAEKKKKEKEEKEKKEK
B4: d4r4_design_ppi_90_dldesign_0_cycle1_af2pred (protein)
chain: MTKEEAERMIKILKERLEKIKKAGKEKGEEMQKIAKELEEALKKAEEAFKKDPEKAGAYFQEARQIAAEGEFKEK
B5: d4r4_design_ppi_128_dldesign_0_cycle1_af2pred (protein)
chain: SSAEQAAKLRAELDAAAAAAAAAIAAAAGLTPAAAAAASAATIAAYKATASALIDAAFELSSDYGRSIAKAAKEKLAALEAQAAALA
B6: d4r3_design_ppi_308_dldesign_0_cycle1_af2pred (protein)
chain: MEAEKKAEKALEELKKAAKKLEELAKKGGSVEEAEELNEKVLELRSEAKFYASKADEEFGKKVKEEAKKALEKAREAYKKLKE
B7: d4r3_design_ppi_300_dldesign_0_cycle1_af2pred (protein)
chain: SSAELTKEAKAKVEAAGAAADAAAAADPAAGAAAYTEAAQLALQESAKLDASKENKEAAEEMRKKGKEFAAKAKALRA
B8: d4r4_design_ppi_87_dldesign_0_cycle0_af2pred (protein)
chain: AEENKAEGAKEAAEDAIEAALKKAEEDPEEGLKAAEKVKERVKKRAEEVEETEYGKKVGKEIKKKAEKALKEIEKKAKAAKAAK
B9: d4r4_design_ppi_225_dldesign_0_cycle1_af2pred (protein)
chain: DELREQAERAKKRFEEAEKKLKEALEKGDKKEAIKYAERLKHLAEVAEKLAEEVEAAATNPETKELAERLKELAKRAKKLAEEALKK
B10: d4r4_design_ppi_222_dldesign_0_cycle1_af2pred (protein)
chain: SLEKLKEYLENAEKERKKVLEAAKEARELAKKGEEEEAKKYLGNAVTDARLNLNEAAYDAGLDTSIGNKLAKEFGAEGEKIFK
B11: d4r3_design_ppi_383_dldesign_0_cycle0_af2pred (protein)
chain: SSLASELNEKKAEERGLEYAKKRLDEKAKKALELAKQVPEVAAEVKKLVDEGKALLEKGDIGGAFAKMDEALKLAEKALAA
B12: d4r4_design_ppi_240_dldesign_0_cycle0_af2pred (protein)
chain: MKEKQEKARAEARAEHVKEAIEKYYKEAAKGDKKEALKKTAEFAKEAAKKAKYPLTKEIALALAEEYAKKAA
B13: d4r4_design_ppi_129_dldesign_0_cycle1_af2pred (protein)
chain: MEKVTEARDVALEAAGILELAGIKVPEYRKELSEKAKEAIREVAEAGREALEKGEEEYEKLEKVAEKVYKEAKKKAEEALKKKE
B14: d4r4_design_ppi_180_dldesign_0_cycle1_af2pred (protein)
chain: DDFEKALEELKKAGELLPEAAEIAEEAIKKATASKDLKEAAKILLEAAKKIAKIAKEAGNEEAAKAAAAAAQYARQLKAAA
B15: d4r4_design_ppi_105_dldesign_0_cycle1_af2pred (protein)
chain: MEEIKKEVEETTKKAKEKLKELEKEAEKAGVKEAVEVAKKGKEKVEKLAKKAEKAVKEGNKNYALAKIDAIKDTTEAAEKQVKKLIKA
B16: d4r3_design_ppi_258_dldesign_0_cycle1_af2pred (protein)
chain: AAEEARKAKIQKMADRLLELSKKYGISLEDMKDMMSFSATDPADKAVGLALLDAGHAELAAAKAAEAARAEALAA
B17: d4r4_design_ppi_229_dldesign_0_cycle0_af2pred (protein)
chain: EKEEKIKKAKELAEKAKELAKKLKEAGEKDLEKAKKLLKEAREAAKKAIELAKEAGDEELAKKASDEQAKAQEAYAEAKAK
B18: d4r4_design_ppi_2_dldesign_0_cycle0_af2pred (protein)
chain: DEKAKKMAEEARKAAEEGRKALKEARKLAKEGELEKAAKLAEETAKKAEEKAKEAEKLSKKVAPEALRLLGVADAAKTAAEEFKKKL
B19: d4r3_design_ppi_381_dldesign_0_cycle1_af2pred (protein)
chain: GSSDELEKKTETKAYRSLSTKKAKEYSKDKELVKKIEEEAKTYEGALKARKETEEIVKEVKKKEEEEKKKKE
B20: d4r4_design_ppi_123_dldesign_0_cycle0_af2pred (protein)
chain: SEAEKKTKEAAKLAYEAAKSNPEKGREYRKKAGELIATLSPEEAKKAAAEAQDAYAEGRAEKKLEELKKREEEK
B21: d4r4_design_ppi_225_dldesign_0_cycle0_af2pred (protein)
chain: AELRERAEAAERRFEAAKARLKEALEKGDKSRAYGEAFRLKHIAEVARRLAAEVRAAATTEEQRELAERLEELAREAEALAEEALKK
B22: d4r4_design_ppi_227_dldesign_0_cycle1_af2pred (protein)
chain: GFKTKATAESGYERMKSIYEAFAKLGPKSPIYKEGAEKMKEYAEKLKELENSTEEEIEKLSKEGIEVGKKLKAEAEAK
B23: d4r3_design_ppi_464_dldesign_0_cycle1_af2pred (protein)
chain: SVSLEEQEARALARTYAEIAEKKIKEAPKDKELAEKIAKEVLEEAKKAAKDLPEYEEYTIELAEKRLKEILEKYAKKA
B24: d4r4_design_ppi_34_dldesign_0_cycle0_af2pred (protein)
chain: VQKLIDEAAQEIQEARAHISGAEQYVLMGKEYLPEAKKDLEEAEKHIKKAKELTKKAKEAGADEEEIKKLEKAIEKAEARLEEVKKMM
B25: d4r4_design_ppi_58_dldesign_0_cycle0_af2pred (protein)
chain: EEELKKAKEEAEKAIKEAEEAAKKIEEGEAREGVKKIREIKKKLEEKGKESTPEAKKIYKEAAKKIAEIAHEGLEKRAEKKAK
B26: d4r4_design_ppi_34_dldesign_0_cycle1_af2pred (protein)
chain: AEELVKEAAKHIQEARSLINAAEQYVKLGKEKLEEAKEDLKKAEEHIEKAKELAKKAKEAGADEEDVKKLEEAIEKAKKKLEEVKKLI
B27: d4r4_design_ppi_44_dldesign_0_cycle1_af2pred (protein)
chain: AKAKEEGKKLAKEATEEAKKLLDKAKEEVKKGGTYEEVKKYVDKGKEAAKKYGAKAKELPETAADVAKVIQDFYEESNEALAEAKRL
B28: d4r4_design_ppi_79_dldesign_0_cycle1_af2pred (protein)
chain: AGKAAYEKLKANMERREKKAEEAEKKDKKLGKFEAEKGIEFSKHAAEAAKKKAAEDPAYKEAAKYAKEAEEKFKKKLKELEK
B29: d4r4_design_ppi_102_dldesign_0_cycle1_af2pred (protein)
chain: EEEKVKKAAEKAIKLAKETAEKAYKAAKKVKDKEYKEKFKEITLLALEAKALARAGKALGNKELVEAAKKLAEEAKEKLEKLEKEAE
B30: d4r3_design_ppi_300_dldesign_0_cycle0_af2pred (protein)
chain: SAEELAKKAKEEVEKAEKEAEEAAAKDKKAGAAKYAEAAQLAYQKAGELDASKENKEEAEEMRERGRELAKKARELEA
B31: d4r4_design_ppi_123_dldesign_0_cycle1_af2pred (protein)
chain: AAEAAKAAAAAALAKKAAQSSPEKARAYRKEAGALIAELSPAAAAAAAAAAQDAYADGVAEKVLSELEEKKKKE
B32: d4r4_design_ppi_2_dldesign_0_cycle1_af2pred (protein)
chain: DEKAKKAAEEAKKVAKEGREKLKEAEKLMKEGKYKEAAKLAAEVAKKAKEKAEEAEKISKSVAPYALLLENVADAAKALAKEAKEKI
B33: d4r4_design_ppi_157_dldesign_0_cycle1_af2pred (protein)
chain: SKEEARKRGLESAEELKELVEEGIPVEAVGAIAASDVEWLMKYPYGEYAAEALIEALEKYNPVMGEKAREAYEEAKERKAK
B34: d4r3_design_ppi_270_dldesign_0_cycle1_af2pred (protein)
chain: SAEEEKKKLLAIADEYAAKVKEAAADLEKAGAVLKEGITELVKLGAPNSVIAYLISKAVKAVGSKIMPYADEAIDEALKA
B35: d4r4_design_ppi_128_dldesign_0_cycle0_af2pred (protein)
chain: ESEKKYKELKEELEKAYKEAKKAILEASKLKPEEAKKKMEEILEEFKKKAYELISKALEQSADYGRELAKLAQEYYKELEELAKKLL
B36: d4r3_design_ppi_266_dldesign_0_cycle0_af2pred (protein)
chain: MEEKGNEVIERAKKKLEEGKKLAKEGELLKGYALAQSAEARAENAAEAAEKAGLEEVAKKAKEVAKEAKAAAEEIEKKRKEAEA
B37: d4r3_design_ppi_402_dldesign_0_cycle1_af2pred (protein)
chain: EEEEKKKAEELKKFLEEQNKKRKEVAELAKKYPEVAPYAKAYAKAQNEAFEYYDVDKEKSAKALAEAEKYEAKINALLAKL
B38: d4r3_design_ppi_239_dldesign_0_cycle1_af2pred (protein)
chain: MEEAEKALKKAEELRAEAKRLGEIVSNPELGKKEAAKAGKKTPEEIEAWLKEVAAKAQELREEAAEYEAKAIRIK

target: VTCN1, Q7Z7D3
Sequence (Q7Z7D3 whole entry): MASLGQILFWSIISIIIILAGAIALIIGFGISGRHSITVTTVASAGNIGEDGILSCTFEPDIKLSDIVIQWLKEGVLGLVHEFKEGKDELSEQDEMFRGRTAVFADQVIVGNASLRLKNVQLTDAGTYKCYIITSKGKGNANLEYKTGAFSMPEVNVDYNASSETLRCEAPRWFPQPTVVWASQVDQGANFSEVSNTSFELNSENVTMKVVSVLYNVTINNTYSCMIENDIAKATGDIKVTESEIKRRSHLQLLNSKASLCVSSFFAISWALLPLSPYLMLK

Binding in a display sort, inactive:
B1 not found, B2 not found, B3 not found, B4 not found, B5 not found, B6 not found, B7 not found, B8 not found, B9 not found, B10 not found, B11 not found, B12 not found, B13 not found, B14 not found, B15 not found, B16 not found, B17 not found, B18 not found, B19 not found, B20 not found, B21 not found, B22 not found, B23 not found, B24 not found, B25 not found, B26 not found, B27 not found, B28 not found, B29 not found, B30 not found, B31 not found, B32 not found, B33 not found, B34 not found, B35 not found, B36 not found, B37 not found, B38 not found
